The values that follow come from ChEMBL document CHEMBL2218924, “A broad activity screen in support of a chemogenomic map for kinase signalling research and drug discovery” (Biochem J, 2013).

Test [1] deals with Focal adhesion kinase 1 (Homo sapiens) (UniProt Q05397). The conditions noted are these: at 10 µM.
For test [2], the target named is Fibroblast growth factor receptor 1 (Homo sapiens) (UniProt P11362). As to conditions: at 1 µM.
The target is the same in test [3]. The conditions noted are these: at 10 µM.
Test [4] concerns the target Fibroblast growth factor receptor 2 (Homo sapiens) (UniProt P21802). The conditions noted are these: at 1 µM.
The target is the same in test [5]. The conditions noted are these: at 10 µM.
In test [6] the target is Fibroblast growth factor receptor 3 (Homo sapiens) (UniProt P22607). As to conditions: at 1 µM.
The target is the same in test [7]. As to conditions: at 10 µM.
Test [8] addresses Fibroblast growth factor receptor 4 (Homo sapiens) (UniProt P22455). The conditions noted are these: at 1 µM.
The target is the same in test [9]. The conditions noted are these: at 10 µM.
Test [10] deals with Tyrosine-protein kinase Fer (Homo sapiens) (UniProt P16591). The conditions noted are these: at 1 µM.
The target is the same in test [11]. The conditions noted are these: at 10 µM.
The target of test [12] is Tyrosine-protein kinase Fes/Fps (Homo sapiens) (UniProt P07332). The conditions noted are these: at 1 µM.
Test [13] has the same target. The conditions noted are these: at 10 µM.
The target of test [14] is Tyrosine-protein kinase Fgr (Homo sapiens) (UniProt P09769). As to conditions: at 1 µM.
Test [15] shares this target. As to conditions: at 10 µM.
The target of test [16] is Vascular endothelial growth factor receptor 1 (Homo sapiens) (UniProt P17948). As to conditions: at 1 µM.
Test [17] has the same target. As to conditions: at 10 µM.
In test [18] the target is Receptor-type tyrosine-protein kinase FLT3 (Homo sapiens) (UniProt P36888). As to conditions: at 1 µM.
The target is the same in test [19]. The conditions noted are these: at 10 µM.
Test [20] concerns the target Vascular endothelial growth factor receptor 3 (Homo sapiens) (UniProt P35916). The conditions noted are these: at 1 µM.

Structures are written as SMILES.

Sequence of Receptor-type tyrosine-protein kinase FLT3 (Homo sapiens) (P36888 whole entry): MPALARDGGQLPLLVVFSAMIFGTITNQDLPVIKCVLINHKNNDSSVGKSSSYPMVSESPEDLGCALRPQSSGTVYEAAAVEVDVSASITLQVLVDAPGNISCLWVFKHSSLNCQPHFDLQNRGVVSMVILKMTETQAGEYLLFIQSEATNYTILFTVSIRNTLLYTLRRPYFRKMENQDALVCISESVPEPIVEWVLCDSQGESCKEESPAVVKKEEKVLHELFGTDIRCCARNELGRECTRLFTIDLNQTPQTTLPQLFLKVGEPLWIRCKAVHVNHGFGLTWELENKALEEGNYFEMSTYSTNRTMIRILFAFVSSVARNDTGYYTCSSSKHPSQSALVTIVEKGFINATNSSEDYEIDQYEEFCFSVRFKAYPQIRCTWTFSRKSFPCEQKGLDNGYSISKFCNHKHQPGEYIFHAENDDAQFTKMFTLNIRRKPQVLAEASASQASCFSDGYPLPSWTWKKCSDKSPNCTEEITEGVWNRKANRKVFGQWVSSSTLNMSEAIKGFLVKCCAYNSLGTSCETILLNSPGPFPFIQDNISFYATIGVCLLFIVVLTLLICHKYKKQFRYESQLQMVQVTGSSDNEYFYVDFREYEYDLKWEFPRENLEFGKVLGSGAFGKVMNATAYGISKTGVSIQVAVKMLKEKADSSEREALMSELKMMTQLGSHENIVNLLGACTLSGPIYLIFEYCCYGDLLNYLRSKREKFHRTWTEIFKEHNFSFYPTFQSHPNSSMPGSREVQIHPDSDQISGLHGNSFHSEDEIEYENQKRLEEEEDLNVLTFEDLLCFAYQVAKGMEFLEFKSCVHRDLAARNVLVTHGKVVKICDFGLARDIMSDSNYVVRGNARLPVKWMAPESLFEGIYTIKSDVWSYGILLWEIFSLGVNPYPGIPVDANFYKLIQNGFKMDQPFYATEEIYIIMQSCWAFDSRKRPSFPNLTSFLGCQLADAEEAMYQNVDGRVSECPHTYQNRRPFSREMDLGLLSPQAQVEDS
Sequence of Vascular endothelial growth factor receptor 1 (Homo sapiens) (P17948 whole entry): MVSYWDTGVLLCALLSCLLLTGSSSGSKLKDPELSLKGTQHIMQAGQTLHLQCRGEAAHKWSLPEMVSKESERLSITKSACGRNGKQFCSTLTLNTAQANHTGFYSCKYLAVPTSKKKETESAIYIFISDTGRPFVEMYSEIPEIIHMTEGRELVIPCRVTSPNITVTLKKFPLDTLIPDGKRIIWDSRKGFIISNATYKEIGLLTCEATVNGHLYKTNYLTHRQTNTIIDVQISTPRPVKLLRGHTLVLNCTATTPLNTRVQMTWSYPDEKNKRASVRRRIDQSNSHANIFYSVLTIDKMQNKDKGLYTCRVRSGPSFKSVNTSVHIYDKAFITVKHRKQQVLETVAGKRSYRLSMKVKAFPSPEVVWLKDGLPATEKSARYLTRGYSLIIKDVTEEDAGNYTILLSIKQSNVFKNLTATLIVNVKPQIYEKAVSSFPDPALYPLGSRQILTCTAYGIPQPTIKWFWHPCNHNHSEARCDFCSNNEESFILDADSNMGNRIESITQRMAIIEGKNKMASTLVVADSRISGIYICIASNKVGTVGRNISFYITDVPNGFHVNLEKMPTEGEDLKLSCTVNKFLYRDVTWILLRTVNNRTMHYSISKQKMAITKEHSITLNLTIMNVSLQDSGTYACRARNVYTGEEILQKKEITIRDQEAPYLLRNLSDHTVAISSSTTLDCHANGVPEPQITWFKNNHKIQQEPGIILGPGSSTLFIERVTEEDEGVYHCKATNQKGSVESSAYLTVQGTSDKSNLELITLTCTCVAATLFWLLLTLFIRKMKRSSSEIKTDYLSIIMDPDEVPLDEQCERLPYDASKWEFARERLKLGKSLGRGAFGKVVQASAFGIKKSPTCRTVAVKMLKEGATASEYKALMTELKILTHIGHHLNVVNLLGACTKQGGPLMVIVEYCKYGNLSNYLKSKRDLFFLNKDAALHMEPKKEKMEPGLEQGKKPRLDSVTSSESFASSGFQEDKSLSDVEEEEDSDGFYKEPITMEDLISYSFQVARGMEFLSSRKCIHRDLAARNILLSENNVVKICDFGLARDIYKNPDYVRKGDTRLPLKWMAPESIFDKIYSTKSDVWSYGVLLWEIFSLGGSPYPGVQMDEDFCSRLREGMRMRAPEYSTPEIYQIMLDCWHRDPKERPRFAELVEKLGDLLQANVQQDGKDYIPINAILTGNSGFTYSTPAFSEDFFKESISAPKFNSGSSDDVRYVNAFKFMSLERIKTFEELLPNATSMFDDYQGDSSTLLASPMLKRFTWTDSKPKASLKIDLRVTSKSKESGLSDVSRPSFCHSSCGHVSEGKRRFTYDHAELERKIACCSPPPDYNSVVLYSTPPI
Sequence of Tyrosine-protein kinase Fes/Fps (Homo sapiens) (P07332 whole entry): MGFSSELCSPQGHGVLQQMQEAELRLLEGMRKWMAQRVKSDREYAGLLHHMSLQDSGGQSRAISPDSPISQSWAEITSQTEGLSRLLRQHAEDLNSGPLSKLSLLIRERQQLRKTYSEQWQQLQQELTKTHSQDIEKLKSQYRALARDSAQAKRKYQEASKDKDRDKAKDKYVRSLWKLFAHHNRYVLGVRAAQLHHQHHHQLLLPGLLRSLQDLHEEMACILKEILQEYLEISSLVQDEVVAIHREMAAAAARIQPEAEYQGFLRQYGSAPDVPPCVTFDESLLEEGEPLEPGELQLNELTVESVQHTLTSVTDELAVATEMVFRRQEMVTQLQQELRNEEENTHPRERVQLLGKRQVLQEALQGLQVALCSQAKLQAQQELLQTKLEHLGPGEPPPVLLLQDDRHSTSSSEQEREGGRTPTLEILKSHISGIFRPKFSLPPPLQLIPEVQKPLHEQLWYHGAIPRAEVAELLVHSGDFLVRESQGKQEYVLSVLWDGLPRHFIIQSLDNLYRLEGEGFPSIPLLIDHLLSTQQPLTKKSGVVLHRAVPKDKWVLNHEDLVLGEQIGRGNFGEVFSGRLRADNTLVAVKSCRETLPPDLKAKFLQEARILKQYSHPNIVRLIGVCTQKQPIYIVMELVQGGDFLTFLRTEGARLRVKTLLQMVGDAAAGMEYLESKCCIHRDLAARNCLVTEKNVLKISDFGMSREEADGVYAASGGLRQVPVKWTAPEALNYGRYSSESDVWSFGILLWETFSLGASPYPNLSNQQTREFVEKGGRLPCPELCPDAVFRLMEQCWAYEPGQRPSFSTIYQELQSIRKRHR
Sequence of Fibroblast growth factor receptor 1 (Homo sapiens) (P11362 22-822 limits assumed): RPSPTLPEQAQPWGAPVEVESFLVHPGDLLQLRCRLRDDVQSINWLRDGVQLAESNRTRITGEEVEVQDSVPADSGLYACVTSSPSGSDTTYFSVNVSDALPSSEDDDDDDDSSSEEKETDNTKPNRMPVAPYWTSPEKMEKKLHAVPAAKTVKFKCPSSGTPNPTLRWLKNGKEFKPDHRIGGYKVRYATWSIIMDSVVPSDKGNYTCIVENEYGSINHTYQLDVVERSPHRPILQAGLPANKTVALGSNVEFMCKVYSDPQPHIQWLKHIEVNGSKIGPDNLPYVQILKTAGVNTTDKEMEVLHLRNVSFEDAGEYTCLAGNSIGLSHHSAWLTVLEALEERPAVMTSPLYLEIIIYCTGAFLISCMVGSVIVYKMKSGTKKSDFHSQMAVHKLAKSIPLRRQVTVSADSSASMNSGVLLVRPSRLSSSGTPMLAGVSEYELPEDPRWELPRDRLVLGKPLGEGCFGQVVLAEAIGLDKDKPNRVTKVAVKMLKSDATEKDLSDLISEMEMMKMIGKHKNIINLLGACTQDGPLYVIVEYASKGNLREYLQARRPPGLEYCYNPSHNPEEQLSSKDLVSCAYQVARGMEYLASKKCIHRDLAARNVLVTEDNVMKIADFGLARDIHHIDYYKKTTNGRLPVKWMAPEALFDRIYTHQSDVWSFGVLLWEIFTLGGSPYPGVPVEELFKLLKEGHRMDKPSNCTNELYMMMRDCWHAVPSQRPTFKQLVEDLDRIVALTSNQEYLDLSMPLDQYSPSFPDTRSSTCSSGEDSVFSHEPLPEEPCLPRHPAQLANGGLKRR
Sequence of Tyrosine-protein kinase Fgr (Homo sapiens) (P09769 2-529 limits assumed): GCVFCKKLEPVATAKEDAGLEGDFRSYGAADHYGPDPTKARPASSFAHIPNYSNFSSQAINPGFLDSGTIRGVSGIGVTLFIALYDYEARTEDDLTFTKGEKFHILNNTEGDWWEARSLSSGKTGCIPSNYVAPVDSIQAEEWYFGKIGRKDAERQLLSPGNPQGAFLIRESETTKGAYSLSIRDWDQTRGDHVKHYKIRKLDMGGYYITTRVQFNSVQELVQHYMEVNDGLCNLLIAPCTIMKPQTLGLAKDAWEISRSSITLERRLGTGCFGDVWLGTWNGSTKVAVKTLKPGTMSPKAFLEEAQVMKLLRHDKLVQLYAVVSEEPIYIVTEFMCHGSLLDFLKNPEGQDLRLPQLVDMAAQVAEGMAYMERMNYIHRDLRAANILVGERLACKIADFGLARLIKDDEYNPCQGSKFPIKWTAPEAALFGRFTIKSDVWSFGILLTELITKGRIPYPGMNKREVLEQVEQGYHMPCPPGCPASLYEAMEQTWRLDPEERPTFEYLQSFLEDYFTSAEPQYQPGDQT

As to `O=C1Nc2cc(Br)ccc2/C1=C1/Nc2ccccc2/C1=N\O`, the residual activity in [1] is 15%; in [2] it was 3%; in [3], 3%; in [4] it was 16%; in test [5], 18%; in test [6], 59%. Also, the residual activity is 54% in test [7]; 67% in [8]; 35% in test [9]; 86% in test [10]; 45% in test [11]; 79% in [12]. The residual activity in test [13] is 100%; in [14] it was 1%; in test [15], 2%; in test [16] it was -1%; in test [17], 1%; in [18], 1%. Further, the residual activity in [19] and in test [20] was 1% throughout.
As to `CO[C@H]1C[C@@H]2CC[C@@H](C)[C@@](O)(O2)C(=O)C(=O)N2CCCC[C@H]2C(=O)O[C@H]([C@H](C)C[C@@H]2CC[C@@H](O)[C@H](OC)C2)CC(=O)[C@H](C)/C=C(\C)[C@@H](O)[C@@H](OC)C(=O)[C@H](C)C[C@H](C)/C=C/C=C/C=C/1C`, the residual activity in test [1] was 83%; in test [2], 111%; in test [3], 63%; in [4] it was 115%; in test [5], 114%; in [6], 97%. Further, the residual activity in test [7] is 107%; in test [8], 138%; in [9] it was 145%; in test [10], 106%; in test [11] it was 95%; in test [12], 106%. Moreover, the residual activity in test [13] worked out at 84%; in test [14], 98%; in [15] it was 99%; in test [16], 88%; in [17], 96%; in [18], 100%. Besides, the residual activity in test [19] is 96%; in [20], 99%.
`CCN(CC)CCCCN1c2ccccc2Oc2ccc(Cl)cc21`: the residual activity amounted to 108% in test [1]; 113% in test [2]; 82% in [3]; 108% in test [4]; 112% in test [5]; 110% in test [6]. In addition, the residual activity in test [7] was found to be 99%; in test [8], 129%; in test [9] it was 90%; in test [10], 117%; in test [11], 102%; in test [12], 129%. For the same compound, the residual activity in [13] was found to be 88%; in [14] it was 111%; in test [15] it was 95%; in [16], 115%; in test [17], 112%; in test [18] it was 98%. In addition, the residual activity was determined as 74% in [19] and 96% in [20].
On to `COc1cc2ncnc(N3CCN(C(=O)Nc4ccc(Oc5ccccc5)cc4)CC3)c2cc1OC`, for which the residual activity in test [1] was 76%; in test [2] it was 90%; in test [3], 89%; in test [4], 105%; in test [5], 102%; in test [6] it was 115%. For the same compound, the residual activity in test [7] was 99%; in test [8], 120%; in test [9], 105%; in test [10], 104%; in [11] it was 88%; in test [12] it was 98%. In addition, the residual activity amounted to 86% in test [13]; 96% in [14]; 97% in test [15]; 56% in test [16]; 21% in test [17]; 37% in test [18]. Further, the residual activity in [19] stood at 18%; in test [20], 31%.
On to `COc1ccc(OC)c2c(=S)c3ccccc3[nH]c12`, for which the residual activity in test [1] came out at 108%; in [2], 116%; in [3] it was 82%; in test [4], 97%; in [5], 85%; in test [6], 129%. Besides, the residual activity is 113% in test [7]; 112% in [8]; 88% in test [9]; 98% in [10]; 92% in test [11]; 89% in test [12]. The residual activity in [13] was found to be 103%; in test [14], 94%; in [15], 99%; in test [16], 90%; in test [17], 77%; in test [18] it was 83%. The residual activity in [19] was 73%; in test [20], 89%.
On to `O=C1c2ccccc2-[n+]2ccc3c([nH]c4ccccc43)c21`, for which the residual activity in test [1] was found to be 90%; in test [2], 100%; in [3], 78%; in [4], 107%; in test [5], 84%; in test [6] it was 96%. Further, the residual activity in [7] was found to be 114%; in [8], 109%; in [9] it was 97%; in test [10] it was 92%; in test [11] it was 90%; in [12], 89%. Moreover, the residual activity was 88% in test [13]; 92% in [14]; 85% in test [15]; 79% in [16]; 67% in [17]; 87% in test [18]. Moreover, the residual activity in test [19] was found to be 52%; in test [20] it was 76%.
For `COc1cc2ncnc(Nc3ccc(O)c(Br)c3)c2cc1OC`, the residual activity was determined as 64% in [1]; 58% in test [2]; 24% in test [3]; 94% in test [4]; 67% in test [5]; 109% in test [6]. For the same compound, the residual activity in test [7] was determined as 67%; in test [8], 126%; in test [9] it was 101%; in test [10], 105%; in [11], 84%; in test [12], 95%. The residual activity in test [13] stood at 65%; in [14], 39%; in test [15], 6%; in [16], 29%; in test [17], 4%; in [18], 49%. Moreover, the residual activity in test [19] was 2%; in test [20] it was 14%.
Regarding `O=C1NC(=O)c2c1c1c3ccccc3[nH]c1c1[nH]c3cc(Br)ccc3c21`, the residual activity in [1] amounted to 95%; in test [2], 90%; in test [3] it was 57%; in test [4], 99%; in test [5] it was 82%; in [6] it was 104%. Besides, the residual activity in test [7] worked out at 88%; in test [8], 94%; in [9], 90%; in test [10], 103%; in test [11], 86%; in [12], 100%. Further, the residual activity in [13] stood at 96%; in test [14] it was 100%; in test [15], 91%; in test [16], 30%; in [17] it was 17%; in [18] it was 41%. The residual activity in [19] came out at 27%; in [20] it was 4%.
With `O=Nc1c(-c2c(O)[nH]c3ccccc23)[nH]c2ccccc12`, the residual activity is 2% in test [1]; 3% in test [2]; -1% in test [3]; 22% in [4]; 2% in [5]; 20% in test [6]. Also, the residual activity in [7] was determined as 2%; in test [8], 100%; in [9] it was 45%; in test [10], 70%; in test [11], 53%; in [12] it was 72%. For the same compound, the residual activity in test [13] was determined as 30%; in test [14], 8%; in test [15] it was 1%; in test [16], 1%; in [17], 0%; in test [18] it was 1%. Besides, the residual activity is 0% in test [19] and -1% in [20].
Turning to `O=c1cc(-c2cccc3c2Sc2ccccc2S3)oc(N2CCOCC2)c1`, the residual activity was 116% in test [1]; 120% in test [2]; 95% in test [3]; 106% in test [4]; 81% in [5]; 112% in test [6]. Also, the residual activity amounted to 84% in test [7]; 104% in test [8]; 88% in [9]; 115% in test [10]; 83% in test [11]; 94% in test [12]. In addition, the residual activity in test [13] is 96%; in test [14], 99%; in test [15] it was 93%; in test [16], 95%; in test [17], 85%; in [18], 85%. Further, the residual activity amounted to 83% in test [19] and 97% in [20].
Turning to `Cn1cc(/C=C2\C(=O)Nc3ccc(S(N)(=O)=O)cc32)c2ccccc21`, the residual activity in [1] is 42%; in test [2] it was 19%; in [3], 5%; in test [4], 10%; in test [5] it was 3%; in test [6], 17%. The residual activity is 14% in [7]; 118% in test [8]; 69% in test [9]; 35% in test [10]; 9% in [11]; 40% in test [12]. The residual activity was determined as 15% in test [13]; 9% in test [14]; 10% in test [15]; 22% in [16]; 9% in test [17]; 1% in test [18]. The residual activity in test [19] was -1%; in test [20], 11%.
On to `Cc1cc(Nc2nc(-c3ccccc3)nc3ccccc23)n[nH]1`, for which the residual activity in [1] was determined as 7%; in test [2] it was 4%; in [3], 2%; in [4] it was 24%; in test [5], 2%; in test [6], 34%. Besides, the residual activity in test [7] was determined as 4%; in test [8], 106%; in test [9], 72%; in [10], 43%; in test [11], 6%; in test [12], 58%. Further, the residual activity in test [13] was determined as 21%; in test [14], 18%; in test [15] it was 2%; in test [16], 0%; in test [17], 1%; in test [18] it was 2%. Further, the figures for the residual activity in test [19] and in [20] were 1% and 0%, respectively.
As for `Cc1nc2cc3nc(-c4cccs4)cnc3cc2n1C`, the residual activity turned out to be 105% in [1]; 102% in test [2]; 41% in test [3]; 72% in test [4]; 30% in [5]; 79% in test [6]. Also, the residual activity in [7] amounted to 23%; in [8] it was 119%; in test [9] it was 95%; in test [10], 113%; in test [11], 105%; in test [12], 134%. In addition, the residual activity worked out at 88% in [13]; 109% in test [14]; 69% in test [15]; 40% in [16]; 3% in [17]; 15% in test [18]. Besides, the residual activity in test [19] turned out to be 1%; in test [20], 24%.
